From PubChem BioAssay AID1159580 (chemical genetic matrix, 2015)
Hit rate of the full screen: of about 5,500 compounds, about 2,000 (36%) were called active. Roughly 18% stayed inconclusive and do not appear here. Cut-off read from the data, not from the text of the source: active = normalized growth mostly below about 0.91 (no sharp cut-off); inconclusive = no clear call, values can overlap the other calls; inactive = mostly above about 0.92. The list shows a part of the results.

Assay: chemical genetic growth profiling, strain panel (AID 1159580);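 note: tested at 20 µM; growth read once vehicle control cultures reached saturation at 30 °C; 1 = growth at the plate median or of vehicle wells; lower values mean less growth of the strain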
Details: growth OD

Measured: normalized growth

COP(=O)(OC)OC=C(Cl)Cl
inactive: S. cerevisiae deletion strains, locus YJR075W, strain HOC1, active compounds read low 0.962 | S. cerevisiae deletion strains, locus YKL009W, strain mrt4, active compounds read low 0.951 | S. cerevisiae deletion strains, locus YKL068W, active compounds read low 0.986 | S. cerevisiae deletion strains, locus YKL085W, strain MDH1 (second series), active compounds read low 0.981 | S. cerevisiae deletion strains, locus YKL085W, strain MDH1, active compounds read low 0.981 | S. cerevisiae deletion strains, locus YKL160W, strain elf1, active compounds read low 0.999 | S. cerevisiae deletion strains, locus YKL190W, strain CNB1, active compounds read low 0.994 | S. cerevisiae deletion strains, locus YKR001C, strain vps1, active compounds read low 0.992 | S. cerevisiae deletion strains, locus YKR026C, strain gcn3, active compounds read low 1.01 | S. cerevisiae deletion strains, locus YKR091W, strain srl3, active compounds read low 0.997 | S. cerevisiae deletion strains, locus YLL001W, strain dnm1, active compounds read low 1.01 | S. cerevisiae deletion strains, locus YLL026W, active compounds read low 0.997 | S. cerevisiae deletion strains, locus YLL041C, strain sdh2, active compounds read low 1 | S. cerevisiae deletion strains, locus YLR027C, strain aat2, active compounds read low 1 | S. cerevisiae deletion strains, locus YLR039C, strain RIC1, active compounds read low 0.979 | S. cerevisiae deletion strains, locus YLR058C, strain SHM2, active compounds read low 0.983 | S. cerevisiae deletion strains, locus YLR102C, strain apc9, active compounds read low 0.977 | S. cerevisiae deletion strains, locus YLR113W, strain HOG1, active compounds read low 1.02 | S. cerevisiae deletion strains, locus YLR221C, strain rsa3, active compounds read low 0.999 | S. cerevisiae deletion strains, locus YLR258W, strain gsy2, active compounds read low 0.999 | S. cerevisiae deletion strains, locus YLR262C, strain YPT6 (second series), active compounds read low 1.01 | S. cerevisiae deletion strains, locus YLR262C, strain YPT6, active compounds read low 0.97 | S. cerevisiae deletion strains, locus YLR268W, strain sec22, active compounds read low 0.996 | S. cerevisiae deletion strains, locus YLR320W, strain mms22, active compounds read low 1.01 | S. cerevisiae deletion strains, locus YLR330W, strain CHS5, active compounds read low 0.996 | S. cerevisiae deletion strains, locus YLR342W, strain FKS1 (second series), active compounds read low 0.971 | S. cerevisiae deletion strains, locus YLR342W, strain FKS1, active compounds read low 0.983 | S. cerevisiae deletion strains, locus YLR357W, strain rsc2, active compounds read low 1.07 | S. cerevisiae deletion strains, locus YLR370C, strain arc18, active compounds read low 0.999 | S. cerevisiae deletion strains, locus YLR371W, strain rom2, active compounds read low 0.989 | S. cerevisiae deletion strains, locus YLR384C, strain iki3, active compounds read low 0.998 | S. cerevisiae deletion strains, locus YLR418C, strain cdc73, active compounds read low 1.01 | S. cerevisiae deletion strains, locus YML016C, strain PPZ1, active compounds read low 0.986 | S. cerevisiae deletion strains, locus YML032C, strain rad52, active compounds read low 0.978 | S. cerevisiae deletion strains, locus YML120C, strain ndi1, active compounds read low 0.981 | S. cerevisiae deletion strains, locus YML124C, strain tub3, active compounds read low 0.992 | S. cerevisiae deletion strains, locus YMR058W, strain fet3, active compounds read low 0.994 | S. cerevisiae deletion strains, locus YMR078C, strain ctf18, active compounds read low 0.992 | S. cerevisiae deletion strains, locus YMR125W, strain sto1, active compounds read low 0.982 | S. cerevisiae deletion strains, locus YMR129W, active compounds read low 0.992 | S. cerevisiae deletion strains, locus YMR205C, strain PFK2, active compounds read low 0.991 | S. cerevisiae deletion strains, locus YMR223W, strain ubp8, active compounds read low 0.985 | S. cerevisiae deletion strains, locus YMR231W, strain pep5, active compounds read low 1.01 | S. cerevisiae deletion strains, locus YMR263W, strain SAP30, active compounds read low 0.976 | S. cerevisiae deletion strains, locus YMR307W, strain GAS1, active compounds read low 1.1 | S. cerevisiae deletion strains, locus YNL067W, strain RPL9B, active compounds read low 0.963 | S. cerevisiae deletion strains, locus YNL071W, strain lat1, active compounds read low 1.01 | S. cerevisiae deletion strains, locus YNL128W, strain TEP1, active compounds read low 0.956 | S. cerevisiae deletion strains, locus YNL153C, strain GIM3, active compounds read low 0.986 | S. cerevisiae deletion strains, locus YNL183C, strain NPR1, active compounds read low 0.998 | S. cerevisiae deletion strains, locus YNL209W, strain ssb2, active compounds read low 0.998 | S. cerevisiae deletion strains, locus YNL233W, strain BNI4, active compounds read low 0.977 | S. cerevisiae deletion strains, locus YNL248C, strain rpa49, active compounds read low 0.994 | S. cerevisiae deletion strains, locus YNL250W, strain rad50, active compounds read low 0.988 | S. cerevisiae deletion strains, locus YNL271C, strain bni1, active compounds read low 0.98 | S. cerevisiae deletion strains, locus YNL298W, strain CLA4, active compounds read low 1 | S. cerevisiae deletion strains, locus YNL307C, strain MCK1, active compounds read low 1 | S. cerevisiae deletion strains, locus YNL322C, strain KRE1 (second series), active compounds read low 1.02 | S. cerevisiae deletion strains, locus YNL322C, strain KRE1, active compounds read low 0.985 | S. cerevisiae deletion strains, locus YNR049C, strain mso1, active compounds read low 0.982 | S. cerevisiae deletion strains, locus YNR052C, strain pop2, active compounds read low 0.991 | S. cerevisiae deletion strains, locus YOL006C, strain TOP1, active compounds read low 1.01 | S. cerevisiae deletion strains, locus YOL012C, strain htz1 1.06 | S. cerevisiae deletion strains, locus YOL147C, strain pex11, active compounds read low 1 | S. cerevisiae deletion strains, locus YOR001W, strain rrp6, active compounds read low 0.996 | S. cerevisiae deletion strains, locus YOR061W, strain CKA2, active compounds read low 0.96 | S. cerevisiae deletion strains, locus YOR069W, strain VPS5, active compounds read low 0.98 | S. cerevisiae deletion strains, locus YOR070C, strain gyp1, active compounds read low 0.99 | S. cerevisiae deletion strains, locus YOR080W, strain dia2, active compounds read low 0.987 | S. cerevisiae deletion strains, locus YOR083W, strain WHI5, active compounds read low 0.987 | S. cerevisiae deletion strains, locus YOR106W, strain vam3, active compounds read low 0.983 | S. cerevisiae deletion strains, locus YOR136W, strain idh2, active compounds read low 0.986 | S. cerevisiae deletion strains, locus YOR144C, strain elg1, active compounds read low 0.984 | S. cerevisiae deletion strains, locus YOR184W, strain ser1, active compounds read low 0.998 | S. cerevisiae deletion strains, locus YOR231W, strain MKK1, active compounds read low 1.05 | S. cerevisiae deletion strains, locus YOR265W, strain rbl2, active compounds read low 0.988 | S. cerevisiae deletion strains, locus YOR270C, strain vph1, active compounds read low 0.976 | S. cerevisiae deletion strains, locus YOR290C, strain snf2, active compounds read low 0.997 | S. cerevisiae deletion strains, locus YOR316C, strain cot1, active compounds read low 0.971 | S. cerevisiae deletion strains, locus YPL051W, strain arl3, active compounds read low 0.998 | S. cerevisiae deletion strains, locus YPL055C, strain LGE1, active compounds read low 0.998 | S. cerevisiae deletion strains, locus YPL078C, strain atp4, active compounds read low 0.99 | S. cerevisiae deletion strains, locus YPL106C, strain sse1, active compounds read low 0.992 | S. cerevisiae deletion strains, locus YPL240C, strain hsp82, active compounds read low 1 | S. cerevisiae deletion strains, locus YPL241C, strain CIN2, active compounds read low 0.98 | S. cerevisiae deletion strains, locus YPL256C, strain CLN2, active compounds read low 1.05 | S. cerevisiae deletion strains, locus YPR119W, strain clb2, active compounds read low 0.997 | S. cerevisiae deletion strains, locus YPR141C, strain kar3, active compounds read low 0.972 | S. cerevisiae deletion strains, locus YPR163C, strain tif3, active compounds read low 0.995 | S. cerevisiae deletion strains, locus YPR167C, strain met16, active compounds read low 0.976 | S. cerevisiae deletion strains, strain wtn01, active compounds read low 0.995 | S. cerevisiae strains, strain wild type, active compounds read low 0.997
